# Laboratory results published in PubChem BioAssay (Tox21).
# Results filed as inconclusive are left out. A call without a number means that no potency is given here. Values without a mark were called inactive. Calls of active or inactive are those of the source. Unless noted, calls follow the shape of the full dose curve.
# Assays:
# [1] = qHTS assay to identify small molecule antagonists of the vitamin D receptor (VDR) signaling pathway - cell viability counter screen (AID 743225; active = well fitted curve in the direction sought with a large enough effect in the repeat runs; an effect the other way counts as inactive or inconclusive; also: nearly all actives have a fitted effect of over 50% in size)
# Outline: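 VDR-UAS-bla HEK 293T cells were plated and incubated 4 h at 37C, then dosed with compound plus 3 nM (final) 1-alpha,25-dihydroxyvitamin D3 for 16 h. After the 2 h beta-lactamase read, viability in the same wells was read as CellTiter-Glo luminescence after 30 min at room temperature.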
# [2] = qHTS assay to identify small molecule agonists of the NFkB signaling pathway (AID 1159509; active = well fitted curve in the direction sought with a large enough effect in the signal ratio in the repeat runs, not every such curve was filed as active; the % refers to the signal ratio; also: series mostly up to about 61 µM)
# Outline: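 NFkB-bla ME-180 cells carry a beta-lactamase reporter under an NF-kB response element. They were plated overnight, then exposed to compounds for 5 h at 37 C. Read-out is LiveBLAzer FRET after 1.5 hr at room temperature (405 nm excitation; 460/530 nm emission).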
# [3] = qHTS assay to identify small molecule agonists of the NFkB signaling pathway - cell viability counter screen (AID 1159515); also: series mostly up to about 61 µM; nearly all actives have a fitted effect of over 55% in size
# Outline: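 NFkB-bla ME-180 cells, 2,000/well, plated overnight at 37 C; compound added for 5 hr at 37 C. Viability read in the same wells as the bla reporter, by CellTiter-Glo luminescence after 30 min at room temperature.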
# [4] = qHTS assay to identify small molecule agonists of the endoplasmic reticulum stress response signaling pathway (AID 1159516; active = well fitted activation curve with a large enough effect in the signal ratio in the repeat runs, not every such curve was filed as active; the % refers to the signal ratio)
# Outline: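 CellSensor ESRE-bla HeLa cells, 1,500 per well, plated overnight, then exposed to compounds for 5 hr at 37 C. Beta-lactamase reporter read with LiveBLAzer B/G FRET substrate after 2 hr at room temperature, 405 nm excitation, 460 and 530 nm emission.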
# [5] = qHTS assay to identify small molecule agonists of the endoplasmic reticulum stress response signaling pathway - cell viability counter screen (AID 1159517);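 also: HeLa cells carrying an ER stress response element beta-lactamase reporter; series mostly up to about 61 µM; nearly all actives have a fitted effect of over 50% in size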
# Outline: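 HeLa cells carrying an ESRE-driven beta-lactamase reporter receive compound for 5 hr at 37 C. Cell viability is then gauged with CellTiter-Glo by luminescence, 30 min at room temperature.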
# [6] = qHTS assay to identify small molecule antagonists of the retinoid-related orphan receptor gamma (ROR-gamma) signaling pathway - cell viability counter screen (AID 1159520; active = well fitted curve in the direction sought with a large enough effect in the repeat runs; an effect the other way counts as inactive or inconclusive; also: nearly all actives have a fitted effect of over 50% in size)
# Outline: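 Cytotoxicity was read from cellular ATP (CellTiter-Glo luminescence) after 16 hr at 37 C with 1 uM doxycycline induction. The inducer was added 2 hr after compound transfer to Tet-on ROR gamma CHO cells.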
# [7] = target: Nuclear receptor ROR-gamma (Homo sapiens) (UniProt P51449); experiment: qHTS assay to identify small molecule antagonists of the retinoid-related orphan receptor gamma (ROR-gamma) signaling pathway (AID 1159521; active = well fitted curve in the direction sought with a large enough effect in the repeat runs; an effect the other way counts as inactive or inconclusive; also: nearly all actives have a fitted effect of over 50% in size; also: potency is read from the fitted curve at half-maximal effect;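 as to activity change, negative = inhibition: CHO cells with doxycycline inducible ROR-gamma driving an RORE luciferase reporter; top concentration of the series differs between compounds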)
# Outline: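 Tet-on ROR-gamma CHO cells with ROR response element-luciferase reporter; compounds added 2 hr before 1 uM doxycycline induction, then 16 hr at 37 C. Antagonism scored as decreased ONE-Glo luminescence.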
# [8] = qHTS assay to identify small molecule agonists of the AP-1 signaling pathway (AID 1159526)
# [9] = qHTS assay to identify small molecule agonists of the vitamin D receptor (VDR) signaling pathway - cell viability counter screen (AID 743224; active = well fitted curve in the direction sought with a large enough effect in the repeat runs; an effect the other way counts as inactive or inconclusive)
# Outline: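 VDR-bla cells, 4 h after plating, exposed to compounds for 16 h at 37C; viability then read in the same wells as CellTiter-Glo luminescence after 30 min at room temperature, following the bla FRET read.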
# [10] = qHTS assay to identify small molecule agonists of the AP-1 signaling pathway - cell viability counter screen (AID 1159525); also: nearly all actives have a fitted effect of over 55% in size
# Outline: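 Luminescent ATP readout (Cell Titer Glo, 30 min RT), normalised to DMSO and tetra n-octyl ammonium bromide controls. Cells were ME-180 AP-1-bla in 0.5% dialyzed FBS Opti-MEM, with a 5 h, 37 °C compound exposure.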
SMILES,Potency [1],outcome [2],outcome [3],outcome [4],outcome [5],Potency [6],Potency [7],Potency [8],Potency [9],outcome [10],"activity, negative = cytotoxicity [6]","viability change, negative = cytotoxic [10]",activation [8],"activity change, negative = inhibition [7]"
COc1cc2c(cc1N)oc1ccccc12,inactive,inactive,inactive,inactive,inactive,inactive,inactive,inactive,–,–,–,–,–,–
CCOC(=O)COc1ccc2c(c1)CC(NCC(O)c1cccc(Cl)c1)CC2 (centres undefined),–,inactive,inactive,inactive,inactive,inactive,inactive,–,inactive,–,–,–,–,–
C1CCOC1,–,inactive,inactive,inactive,inactive,inactive,–,inactive,inactive,inactive,–,–,–,–
O=CCCc1ccccc1,inactive,inactive,inactive,inactive,inactive,inactive,–,inactive,inactive,inactive,–,–,–,–
CCCOc1ccc2c(c1)CC[C@@H]1[C@@H]2CC[C@]2(C)C(OC)CC[C@@H]12 (some centres undefined),inactive,inactive,inactive,inactive,inactive,inactive,inactive,–,inactive,–,–,–,–,–
CN(CC1(C)CCCO1)S(=O)(=O)c1ccc(Cl)c(S(N)(=O)=O)c1 (centres undefined),inactive,inactive,inactive,inactive,inactive,inactive,–,inactive,inactive,inactive,–,–,–,–
O=C(O)[C@@H](O)[C@H](O)[C@H](O)[C@@H](O)C(=O)O,inactive,inactive,inactive,inactive,inactive,inactive,inactive,inactive,inactive,–,–,–,–,–
CC(C)O,inactive,inactive,inactive,inactive,inactive,inactive,65.6 µM (active),–,–,–,–,–,–,–
CCc1nnc(NS(=O)(=O)c2ccc(N)cc2)s1,inactive,inactive,inactive,inactive,inactive,inactive,–,inactive,inactive,inactive,–,–,–,–
CCCCC1CCC(=O)O1 (centres undefined),inactive,inactive,inactive,inactive,inactive,inactive,–,inactive,inactive,inactive,–,–,–,–
CC1=C(O)C(=O)OC1C (centres undefined),–,inactive,inactive,inactive,inactive,inactive,–,inactive,inactive,inactive,–,–,–,–
Cc1cc2c(s1)Nc1ccccc1N=C2N1CCN(C)CC1,inactive,inactive,inactive,inactive,inactive,inactive,inactive,–,inactive,–,–,–,–,–
CC(=O)Nc1ccc(C)c(Cl)c1,inactive,inactive,inactive,inactive,inactive,inactive,–,inactive,inactive,inactive,–,–,–,–
CCCCc1ccc2nc(NC(=O)OC)[nH]c2c1,inactive,inactive,inactive,inactive,inactive,inactive,inactive,–,inactive,–,–,–,–,–
Cc1cc(S(=O)(=O)O)c(N)cc1Cl,inactive,inactive,inactive,inactive,inactive,inactive,–,inactive,inactive,inactive,–,–,–,–
OCCN(CCO)c1ccccc1,inactive,inactive,inactive,inactive,inactive,inactive,–,inactive,inactive,inactive,–,–,–,–
CC1=CC(=O)CC(C)(C)C1=O,inactive,inactive,inactive,inactive,inactive,inactive,–,inactive,inactive,inactive,–,–,–,–
CCCCN1C[C@H](O)[C@@H](O)[C@H](O)[C@H]1CO,–,inactive,inactive,inactive,inactive,inactive,–,inactive,inactive,inactive,–,–,–,–
CCCNC(C)C(=O)Nc1c(C)csc1C(=O)OC (centres undefined),inactive,inactive,inactive,inactive,inactive,inactive,–,inactive,inactive,inactive,–,–,–,–
CN(C)Cc1ccccc1,inactive,inactive,inactive,inactive,inactive,inactive,–,inactive,inactive,inactive,–,–,–,–
C[C@@H]1CN(c2c(F)c(N)c3c(=O)c(C(=O)O)cn(C4CC4)c3c2F)C[C@H](C)N1,inactive,inactive,inactive,inactive,inactive,–,–,–,inactive,–,2.26% [at 19 µM],1.46% [at 15.8 µM],-6.27% [at 15.8 µM],–
C1CSCCS1,–,inactive,inactive,inactive,inactive,inactive,–,inactive,inactive,inactive,–,–,–,–
O=C1C=CC(=O)O1,inactive,inactive,inactive,inactive,inactive,inactive,–,inactive,inactive,inactive,–,–,–,–
Oc1ccccc1F,–,inactive,inactive,inactive,inactive,inactive,–,inactive,inactive,inactive,–,–,–,–
CN(C)C(=O)NC1(c2ccccc2)CCN(CCC[C@]2(c3ccc(Cl)c(Cl)c3)CCCN(C(=O)c3ccccc3)C2)CC1,inactive,inactive,inactive,inactive,inactive,–,–,–,inactive,–,-2.5% [at 19 µM],–,11.5% [at 15.8 µM],-21% [at 19 µM]
ClC(Cl)Cl,inactive,inactive,inactive,inactive,inactive,inactive,48.2 µM (active),–,inactive,–,–,–,–,–
CCOC(=O)C1CC(=O)C(=C(O)C2CC2)C(=O)C1 (centres undefined),inactive,inactive,inactive,inactive,inactive,inactive,inactive,inactive,inactive,–,–,–,–,–
